Residues, ends and D or L forms follow the SMILES beside them. *: point of attachment. Octanoyl = CCCCCCCC(=O)*
How the values were obtained:
Format in all cases: functional
Plasmodium falciparum [1] = experiment: GSK_TCMDC: Inhibition of Plasmodium falciparum 3D7 in whole red blood cells, using parasite LDH activity as an index of growth. Test compounds present at 2uM
Plasmodium falciparum [2] = experiment: GSK_TCMDC: Inhibition of Plasmodium falciparum Dd2 in whole red blood cells, using parasite LDH activity as an index of growth. Test compounds present at 2uM
HepG2 = experiment: GSK_TCMDC: Percent inhibition of human HepG2 cell line. Test compounds present at 10uM.

Compound	Inhibition (Plasmodium falciparum [1])	Inhibition (Plasmodium falciparum [2])	Inhibition (HepG2)
COc1ccc(-c2nc3c4ccccc4c4ccc(I)cc4c3[nH]2)cc1	96%	16%	4%
CN(CCCNCc1cccc2ccccc12)CCCNCc1cccc2ccccc12.Cl	100%	94%	93%
COc1ccc(CNCc2ccc(F)cc2)cc1-c1ccc(S(=O)(=O)NCCN2CCCC2)c(C)c1.O=C(O)C(F)(F)F	98%	56%	55%
Cl.N=C(N)NN=Cc1c2ccccc2c(Cl)c2cc(Cl)ccc12	97%	28%	26%
O=C(O)C(F)(F)F.O=c1[nH]ccc2nc(N[C@@H]3CCNC3)nc(Nc3cccc(S(=O)(=O)N4CCOCC4)c3)c12	90%	98%	0%
CCCCNC(=N)c1ccc(OCCCCCOc2ccc(C(=N)NCCCC)cc2)cc1.Cl	99%	99%	19%
Cc1noc(-c2ccccc2)c1NC(=O)NC1CCN(CCCCCNC(=O)/C=C/c2ccc(Cl)c(Cl)c2)CC1	93%	0%	0%
COc1ccc(N2CCN(CCCCNC(=O)c3ccc(NC(=O)c4ccc(Cl)cc4)cc3)CC2)c(OC)c1.Cl	97%	22%	25%
O=C(C=Cc1ccc(Cl)c(Cl)c1)NCCCCCN1CCCC(CCCNC(=O)c2sc3ccccc3c2Cl)C1 (stereo not drawn)	88%	32%	82%
c1ccc(-c2cc(NCc3cccc4ccccc34)c3[nH]ncc3n2)cc1	93%	5%	7%
CC(=O)Nc1cccc(-c2cnc(N)c3cc(-c4ccc5c(c4)OCO5)ccc23)c1	99%	93%	100%
O=C(NCCN1CCOCC1)c1ccc(O)c(-c2cccc(C(F)(F)F)c2)c1	95%	48%	0%
Cc1cc(C)c2c(c1)C(=NO)CCN2	94%	2%	2%
O=C(NCc1cccnc1)C(c1cc2ccccc2o1)N1CCN(C(c2ccccc2)c2ccccc2)CC1 (stereo not drawn)	95%	81%	12%
CC(=O)N1CCC(C(=O)Nc2ccc(-c3cccc(-c4nc5cc(C(F)(F)F)ccc5[nH]4)c3)cc2)CC1	88%	33%	82%
Cc1cc(N[C@@H](CC(C)C)C(=O)NCCOc2ccccc2)nc(NCCc2ccc(F)cc2)n1.O=C(O)C(F)(F)F	95%	54%	25%
O=C(Nc1nc2ccc(Cl)cc2s1)c1csnn1	96%	99%	15%
COc1cccc(C(=O)Nc2ccc(-c3nc4ccccc4[nH]3)cc2)c1	95%	19%	28%
CN(C)CCNCc1ccc(-c2cccc(-c3nc4ccccc4[nH]3)c2)cc1.O=C(O)C(F)(F)F	100%	63%	31%
Cc1cccc(Nc2nccc(NCC(O)c3ccc(C(F)(F)F)cc3)n2)c1 (stereo not drawn)	100%	54%	11%
Cc1ccccc1C1CCN(C2CCC(NC(=O)c3cncc(-c4ccccc4)c3)CC2)CC1 (stereo not drawn)	100%	92%	27%

Compound	Inhibition (Plasmodium falciparum [1])	Inhibition (Plasmodium falciparum [2])	Inhibition (HepG2)
O=C(c1cc2ccccc2o1)N1CCc2cc3nccc(N4CCN5CCC[C@H]5C4)c3cc21	99%	100%	62%
Cc1cccc(C(=O)Nc2ccnc(N(C)CCCN(C)Cc3cccc(O)c3)c2)c1.O=C(O)C(F)(F)F	94%	71%	27%
O=C(Nc1cccc(CN2CCN(C(=O)c3cccc(F)c3)CC2)c1)c1cccs1.O=C(O)C(F)(F)F	95%	95%	17%
Fc1ccc2[nH]c(-c3cccc(-c4ccc(CNCCc5ccncc5)cc4)c3)nc2c1.O=C(O)C(F)(F)F	99%	100%	44%
COc1ccccc1C(=O)C1CCCN(C(=O)c2ccccc2C(F)(F)F)C1 (stereo not drawn)	91%	84%	0%
Cc1cccc2nc(-c3ccc(-c4ccc(CN5CCCC5CN)cc4)cc3)[nH]c12.O=C(O)C(F)(F)F (stereo not drawn)	99%	65%	28%
Cc1cnc(-c2ccc(NC(=O)c3coc4ccc(N5CC(C)N(C)C(C)C5)cc34)cc2)o1.Cl (stereo not drawn)	96%	39%	18%
O=C(Nc1ccc(-c2nc3ccccc3[nH]2)cc1)c1ccc(S(=O)(=O)N2CCCCC2)cc1	95%	6%	23%
OCCOCCNCc1cccc(C#Cc2cc3ncnc(Nc4ccc(OCc5cccc(F)c5)c(Cl)c4)c3s2)n1	96%	46%	35%
CCNc1cc(C)nc(Nc2ccc(NC(=O)c3ccco3)cc2)n1	95%	32%	24%
O=C(/C=C/c1ccc(Cl)c(Cl)c1)NC1CCN(Cc2cccc(O)c2)CC1.O=C(O)C(F)(F)F	94%	0%	0%
CC(C)C(C(=O)n1ncc2c3c(N)nc(N)nc3ccc21)C(C)C	98%	8%	67%
COc1ccc(C=CC(=O)Nc2ccc(N3CCCC3)cc2)cc1.Cl	81%	9%	0%
Cc1cc2nc(-c3ccc(/C=C/C(=O)NC4CCCCC4)cc3)[nH]c2cc1C	93%	10%	9%
CCCCCCCC(=O)N[C@@H](Cc1ccccc1)C(=O)N[C@H](C(=O)O)C(C)C (Octanoyl-Phe-Val-OH)	89%	0%	0%
O=C(Nc1cc2cc(-c3ccc(CN4CCCCC4)cc3)ccc2n2cnnc12)NC1CCCC1	100%	98%	78%
CC(C)COc1ccc(Cl)cc1Cc1ccc(-c2nc3c(F)cccc3[nH]2)o1	98%	47%	15%
CC(C)CCN(Cc1cncn1Cc1ccccc1F)C(=O)c1cncc(-c2ccccc2)c1	96%	3%	1%
Cl.N#Cc1ccc2c(c1)CCN(CCC1CCC(Nc3ncnc4ccccc34)CC1)C2 (stereo not drawn)	100%	96%	65%
O=C(Nc1ccc(S(=O)(=O)N2CCOCC2)cc1)c1cc(-c2cc(Cl)ccc2O)n[nH]1	96%	59%	40%
Cc1ccc2c(=O)cc(CCc3cccc(F)c3F)n(CC(=O)N(Cc3ccc(-c4ccc(C(F)(F)F)cc4)cc3)C3CCN(C)CC3)c2n1.O=C(O)C(O)C(O)C(=O)O	86%	76%	49%

Compound	Inhibition (Plasmodium falciparum [1])	Inhibition (Plasmodium falciparum [2])	Inhibition (HepG2)
O=C(CSc1nc(-c2ccccc2Cl)ns1)Nc1cccc(Cl)c1	96%	89%	0%
CNC(=O)C1Cc2c([nH]c3c(C)cccc23)C2(N1)C(=O)Nc1ccc(OC(F)(F)F)cc12 (stereo not drawn)	100%	50%	0%
COc1cccc(C(=O)C2CC2CN(C)CCC(O)c2ccc(Cl)c(Cl)c2)c1 (stereo not drawn)	99%	95%	17%
CCn1c(-c2nonc2N)nc2c(C#CC(C)(C)O)ncc(OCCNCCc3ccc(OC)cc3)c21.O=C(O)C(F)(F)F	91%	44%	4%
Cc1nn(-c2ccccc2)c2sc(C(=O)N(CCCN(C)C)c3nc(-c4ccccc4)cs3)cc12.Cl	95%	36%	99%
C(=N\Nc1nccc2sc(-c3ccccc3)cc12)/c1cccnc1	97%	10%	0%
COc1ccc2nc3cc(Cl)ccc3c(NCCc3ccccc3)c2c1.Cl	94%	82%	0%
CCNc1cc(C(=O)N[C@@H](Cc2ccccc2)[C@H](O)CNCCc2ccccc2)cc(N2CCCCS2(=O)=O)c1.Cl	98%	91%	14%
C(=NNc1nc2ccccc2[nH]1)c1ccccc1OCc1ccccc1	100%	90%	15%
CCCCCOc1ccc(C=NNc2nc(O)cc(-c3ccccc3)n2)cc1	88%	86%	0%
COc1cccc(CCc2ccc(O)c3c2C[C@H]2C[C@H]4[C@H](N(C)C)C(O)=C(C(N)=O)C(=O)[C@@]4(O)C(O)=C2C3=O)c1.Cl	93%	67%	43%
NC1=NC(c2ccccc2)(c2ccccn2)C(=O)N1CCCc1ccccc1.O=C(O)C(F)(F)F (stereo not drawn)	85%	64%	0%
Cn1cncc1C(=O)Nc1ccc(-c2cccc(-c3nc4cc(C(F)(F)F)ccc4[nH]3)c2)cc1	100%	3%	34%
O=C1C(c2ccccc2)=C(Nc2ccc(Cl)cc2)c2ccccc21	91%	59%	5%
O=C(Nc1cccc(OC2CCN(Cc3ccc(F)cc3)CC2)c1)c1ccc(C(F)(F)F)cc1.O=C(O)C(F)(F)F	94%	6%	28%
CCOc1ccc(-c2nonc2NC(=O)c2ccc(F)cc2)cc1OCC	100%	99%	36%
Cc1ccc2[nH]ncc2c1N(CC1CCCCC1)c1ccnc(Nc2ccc(OCC(O)CN3CC=CCC3)cc2)n1.O=CO (stereo not drawn)	100%	79%	29%
Clc1ccc(OCc2ccccc2)c(-c2nc(-c3nc4ncc(Br)cc4[nH]3)cs2)c1	100%	77%	0%
CS(=O)(=O)c1ccc(CNCc2ccc(-c3cccc(-c4nc5cc(F)ccc5[nH]4)c3)cc2)cc1.O=C(O)C(F)(F)F	100%	74%	33%

From ChEMBL document CHEMBL1157539, “Thousands of chemical starting points for antimalarial lead identification” (Nature, 2010)
